Here are results for eight compounds from PubChem BioAssay (NCI).

This is part of a sample that, as a whole, favours compounds with a hit. Of some 83,000 tested, about 20% had one in any assay.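 Negative percent growth values reflect cell death: -40 means 40% of the cells present at the start died, and -100 means all died.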 Unmarked numbers belong to inactive results. The source made the active and inactive calls. How the source made its calls: active means growth percent below 10; inactive means the rest.

Some test systems named below: HCT-15 colon; HT29 colon; SNB-75 CNS; SNB-19 CNS; U251 CNS; PC-3 prostate; SK-MEL-5 melanoma; UACC-62 melanoma; LOX IMVI melanoma; SK-MEL-28 melanoma; SK-MEL-2 melanoma; EKVX NSCLC; SN12C renal; UO-31 renal; TK-10 renal; ACHN renal; CAKI-1 renal; A498 renal; CCRF-CEM leukemia; MOLT-4 leukemia.
Common to all, as to experiment: NCI-60 one-dose screen, 48 h (100 = growth as untreated, 0 = no growth, -100 = all killed)
Common to all, as to settings: 10 µM unless noted

In the case of `CCN(CC)CCn1c2ccc(OC)cc2c2sc3cc(O)ccc3c(=O)c21`, the growth is 18.7% with HCT-15 colon; 15.1% in the test with HT29 colon; 78.8% with SNB-75 CNS; 25.8% in the test on SNB-19 CNS; 27.4% with U251 CNS; 32% in the test on PC-3 prostate. The growth was 76.1% in the test with SK-MEL-5 melanoma; 54.8% in the test on UACC-62 melanoma; -30.4% (active) with LOX IMVI melanoma; 68.8% in the test on SK-MEL-28 melanoma; 61.2% in the test on SK-MEL-2 melanoma; 47.3% in the test on EKVX NSCLC. Also, the growth in the test on SN12C renal is 23.6%; in the test with UO-31 renal, 23.9%; in the test with TK-10 renal, 82.2%; in the test with ACHN renal it was 4.69% (active); with CAKI-1 renal it was 58.1%; with A498 renal, 43.8%. Also, the growth in the test on CCRF-CEM leukemia was 13.9%; with MOLT-4 leukemia, 8.27% (active).
On to `COc1ccc(/C=C(\C(=O)NCc2cccnc2)S(=O)(=O)c2ccccc2)cc1OC`, for which the growth was 28.3% in the test with HCT-15 colon; 9.86% (active) with HT29 colon; 54.2% in the test with SNB-75 CNS; 38.4% in the test on SNB-19 CNS; 32.2% with U251 CNS; 36.5% in the test with PC-3 prostate. For the same compound, the growth in the test with SK-MEL-5 melanoma was 64.6%; in the test on UACC-62 melanoma it was 34.9%; with LOX IMVI melanoma, 4.04% (active); in the test on SK-MEL-28 melanoma it was 34.6%; with SK-MEL-2 melanoma, 54.6%; in the test with EKVX NSCLC, 38.9%. Also, the growth in the test with SN12C renal is 10.9%; in the test with UO-31 renal, 38.8%; in the test on TK-10 renal it was 46.4%; in the test on ACHN renal it was 52.8%; in the test on CAKI-1 renal, 36.1%; with A498 renal it was 51%. The growth in the test with CCRF-CEM leukemia is 9.07% (active); in the test on MOLT-4 leukemia it was 39.3%.
`COc1ccc2c(c1)CC[C@@H]1[C@@H]2CC[C@]2(C)c3c(cc(C#N)c4c3sc3ccccc34)C[C@@H]12`: the growth in the test on HCT-15 colon is 104%; with HT29 colon it was 100%; in the test with SNB-75 CNS it was 86%; with SNB-19 CNS it was 104%; in the test with U251 CNS, 104%; in the test on PC-3 prostate it was 85.5%. Also, the growth in the test with SK-MEL-5 melanoma is 95.9%; in the test with UACC-62 melanoma, 99.5%; in the test with LOX IMVI melanoma, 96.8%; with SK-MEL-28 melanoma, 110%; in the test on SK-MEL-2 melanoma, 109%; in the test on EKVX NSCLC, 103%. In addition, the growth was 104% in the test on SN12C renal; 85% in the test on UO-31 renal; 107% with TK-10 renal; 105% in the test with ACHN renal; 103% in the test with CAKI-1 renal; 109% in the test on A498 renal. Further, the values for the growth in the test with CCRF-CEM leukemia and in the test on MOLT-4 leukemia were 82.3% and 92.1%, respectively.
`Clc1ccc(Nc2nnc(CNc3ccccc3)c3ccccc23)cc1`: the growth in the test with HCT-15 colon was 13.4%; in the test with HT29 colon, 0.551% (active); with SNB-75 CNS, 19.6%; with SNB-19 CNS, 25.9%; in the test with U251 CNS it was 9.66% (active); in the test with PC-3 prostate, 7.15% (active). For the same compound, the growth in the test on SK-MEL-5 melanoma was -69.1% (active); with UACC-62 melanoma, 8.47% (active); with LOX IMVI melanoma it was 12.1%; in the test on SK-MEL-28 melanoma, 14.9%; with SK-MEL-2 melanoma it was 8.63% (active); with EKVX NSCLC, 16.9%. For the same compound, the growth in the test with SN12C renal was 28.9%; in the test on UO-31 renal, 1.91% (active); with TK-10 renal it was -0.692% (active); in the test with ACHN renal it was 7.07% (active); in the test with CAKI-1 renal, 28.2%; with A498 renal it was 24.7%. In addition, the values for the growth with CCRF-CEM leukemia and in the test with MOLT-4 leukemia were 12.4% and -9.21% (active), respectively.
On to `Cc1nn(-c2ccc([N+](=O)[O-])cc2)c2ncnc(N/N=C/c3ccccc3O)c12`, for which the growth is 26.2% with HCT-15 colon; 30.1% in the test with HT29 colon; 37.9% in the test on SNB-75 CNS; 18% in the test on SNB-19 CNS; 11.4% in the test on U251 CNS; 27% with PC-3 prostate. Besides, the growth was -42% (active) in the test with SK-MEL-5 melanoma; -11.3% (active) in the test with UACC-62 melanoma; 6.25% (active) in the test with LOX IMVI melanoma; 22% with SK-MEL-28 melanoma; 31.6% in the test on SK-MEL-2 melanoma; -0.848% (active) in the test on EKVX NSCLC. In addition, the growth in the test with SN12C renal was 6.16% (active); with UO-31 renal, -11.5% (active); with TK-10 renal it was 35.5%; in the test on ACHN renal, 12%; with CAKI-1 renal, 3.95% (active); with A498 renal, 65.6%. Moreover, the growth is -12.4% (active) with CCRF-CEM leukemia and 4% (active) with MOLT-4 leukemia.
As for `C=CC(CC(c1ccccc1)(c1ccccc1)c1ccccc1)N(CC)CC` (stereo not given), the growth is 41.4% in the test on HCT-15 colon; 16.2% with HT29 colon; 68.1% in the test on SNB-75 CNS; 98.3% in the test on SNB-19 CNS; 62% in the test on U251 CNS; 44.9% with PC-3 prostate. Further, the growth in the test on SK-MEL-5 melanoma is 13.5%; in the test on UACC-62 melanoma it was 44.2%; in the test on LOX IMVI melanoma, 71.6%; with SK-MEL-28 melanoma, 61.6%; with SK-MEL-2 melanoma, 93.7%; in the test on EKVX NSCLC, 75.7%. Besides, the growth with SN12C renal was 71.4%; with UO-31 renal, 43.2%; in the test on TK-10 renal it was 73.6%; in the test on ACHN renal, 85.8%; with CAKI-1 renal it was 65.6%; with A498 renal, 66.3%. Also, the growth was 53.5% with CCRF-CEM leukemia and 56.2% with MOLT-4 leukemia.
Consider `C=C(C)[C@@H]1CC[C@]2(C(=O)N3CCNCC3)CC[C@]3(C)[C@H](CC[C@@H]4[C@@](C)(CCC(=O)N5CCNCC5)[C@H](C(=C)C)CC[C@]43C)[C@@H]12`, for which the growth with HCT-15 colon was 30.8%; with HT29 colon, 26.1%; with SNB-75 CNS, 86.3%; in the test with SNB-19 CNS, 99%; in the test on U251 CNS, 7.62% (active); with PC-3 prostate, 57.7%. Moreover, the growth with SK-MEL-5 melanoma was 89.7%; in the test on UACC-62 melanoma, 104%; with LOX IMVI melanoma, 44.4%; in the test on SK-MEL-28 melanoma, 96.7%; in the test on SK-MEL-2 melanoma it was 102%; with EKVX NSCLC it was 102%. The growth in the test on SN12C renal was 91.4%; with UO-31 renal, 64.3%; with TK-10 renal, 93.6%; in the test with ACHN renal, 93.9%; in the test with CAKI-1 renal, 92.7%; in the test with A498 renal, 76.2%. The figures for the growth in the test on CCRF-CEM leukemia and with MOLT-4 leukemia were 3.76% (active) and 24.7%, respectively.
Take `CNCCCNc1nc2ccccc2c2c(=O)c3cc(Cl)ccc3sc12`: the growth in the test on HCT-15 colon was -19.5% (active); in the test on HT29 colon, -92.4% (active); in the test on SNB-75 CNS, 61%; in the test with SNB-19 CNS, 55.7%; in the test with U251 CNS, -87.2% (active); with PC-3 prostate it was 32.8%. Further, the growth in the test with SK-MEL-5 melanoma was 71.4%; in the test with UACC-62 melanoma, 10.9%; with LOX IMVI melanoma, -90.3% (active); with SK-MEL-28 melanoma it was 50.8%; with SK-MEL-2 melanoma, 95.3%; with EKVX NSCLC, 76.7%. Besides, the growth in the test with SN12C renal is 24.9%; in the test on UO-31 renal it was 7.83% (active); in the test on TK-10 renal, 68.9%; with ACHN renal, 13.3%; in the test with CAKI-1 renal it was 43.8%; with A498 renal, 76.2%. The growth is 12.3% with CCRF-CEM leukemia and -42% (active) with MOLT-4 leukemia.
